Experimental findings from the supplement of paper PMC10646978 are described below.

Holding throughout (conditions): modulator concentration 10 µM
The test system of assay [1] is RAW-Dual (murine macrophage reporter line). The assay can be described thus: NF-kB reporter (SEAP) activity fold change vs agonist alone; higher = enhanced NF-kB activity. The procedure, abridged:
(§1)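 In 384-well plates holding 50 000 RAW-Dual murine macrophage reporter cells per well, compound at 10 μM final was pre-incubated for 1 hour at 37 °C, after which a PRR agonist was added overnight. Supernatant SEAP read with QUANTI-Blue at 620 nm absorbance reported NF-κB, and Lucia luciferase read with QUANTI-Luc luminescence reported IRF. Fold change values come from dividing each reporter signal by the mean of agonist-only control wells on the same plate, averaged over replicate plates with propagated errors.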

For assay [2] the test system is unchanged. The assay can be described thus: IRF reporter (Lucia luciferase) activity fold change vs agonist alone; higher = enhanced IRF activity. The procedure, abridged: as §1
The test system is the same in assay [3]. Nature of the assay: viability score (confluency relative to resting cells, overnight) (fraction); higher = more viable, active = viable (0.7 or more). The procedure, abridged: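 RAW-Dual macrophages in 384-well plates were incubated overnight with compound, final concentration 10 μM. Confluency images from IncuCyte were processed in IncuCyte software into two masks covering all imaged wells. The viability score is each well's confluency relative to resting cells, and a compound met the cutoff when both masks exceeded 70% of resting cells.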

[4] abbreviates: agonist: CpG ODN 1826 0.5 ug/mL.

Each structure is given as a SMILES string. ± gives the standard deviation.

For the compound `Cc1ccc(CSCCNC(=O)CN(c2cccc(C)c2)S(C)(=O)=O)cc1`, the NF-kB reporter came out at 0.951 ± 0.09 in assay [1] (setting [4]), 1.01 ± 0.056 in assay [1] (agonist: LPS 0.1 ug/mL) and 0.99 ± 0.061 in assay [1] (agonist: MPLA […]). In addition, the results for the IRF reporter in assay [2] (agonist: 3'3'-cGAMP 10 ug/mL), in assay [2] (agonist: LPS 0.1 ug/mL) and in assay [2] (agonist: MPLA […]) were 0.998 ± 0.025, 1.44 ± 0.2 and 1.15 ± 0.2, respectively. The viability score in assay [3] is 1 (active).
On to `O=c1ccc2ccc(OCCCCN3CCN(c4cccc5sccc45)CC3)cc2[nH]1`, for which the NF-kB reporter in assay [1] (setting [4]) turned out to be 0.31 ± 0.016; in assay [1] (agonist: LPS 0.1 ug/mL) it was 0.917 ± 0.073; in assay [1] (agonist: MPLA […]), 1.16 ± 0.14. The IRF reporter worked out at 1.05 ± 0.096 in assay [2] (agonist: 3'3'-cGAMP 10 ug/mL), 1.35 ± 0.25 in assay [2] (agonist: LPS 0.1 ug/mL) and 1.15 ± 0.34 in assay [2] (agonist: MPLA […]). In addition, the viability score in assay [3] is 0.27 (inactive).
In the case of `N#CCCC1(CCC#N)S(=O)(=O)CC(c2ccc(Cl)cc2)CS1(=O)=O`, the NF-kB reporter turned out to be 0.67 ± 0.04 in assay [1] (setting [4]), 0.909 ± 0.056 in assay [1] (agonist: LPS 0.1 ug/mL) and 0.623 ± 0.05 in assay [1] (agonist: MPLA […]). The figures for the IRF reporter in assay [2] (agonist: 3'3'-cGAMP 10 ug/mL), in assay [2] (agonist: LPS 0.1 ug/mL) and in assay [2] (agonist: MPLA […]) were 0.915 ± 0.031, 1.26 ± 0.087 and 1.04 ± 0.091, respectively. Moreover, the viability score in assay [3] was 0.97 (active).
As for `CCN(CC)CC#CCOC(=O)C(O)(c1ccccc1)C1CCCCC1.Cl` (stereo unspecified), the NF-kB reporter in assay [1] (setting [4]) worked out at 0.873 ± 0.057; in assay [1] (agonist: LPS 0.1 ug/mL), 1.01 ± 0.11; in assay [1] (agonist: MPLA […]) it was 1.05 ± 0.084. The IRF reporter in assay [2] (agonist: 3'3'-cGAMP 10 ug/mL) was found to be 0.998 ± 0.047; in assay [2] (agonist: LPS 0.1 ug/mL), 1.12 ± 0.2; in assay [2] (agonist: MPLA […]) it was 1.19 ± 0.29. Besides, in assay [3], the viability score is 1.02 (active).
Turning to `O=C(O)CCCCC1CCSS1` (stereo unspecified), the NF-kB reporter in assay [1] (setting [4]) came to 0.761 ± 0.034; in assay [1] (agonist: LPS 0.1 ug/mL), 0.968 ± 0.077; in assay [1] (agonist: MPLA […]), 1.05 ± 0.056. The IRF reporter in assay [2] (agonist: 3'3'-cGAMP 10 ug/mL) is 1.03 ± 0.047; in assay [2] (agonist: LPS 0.1 ug/mL) it was 1.33 ± 0.33; in assay [2] (agonist: MPLA […]) it was 1.51 ± 0.52. For the same compound, in assay [3], the viability score was 0.978 (active).
`O=C(O)c1coc(CNC(=O)c2cocc2C(=O)O)c1`: the NF-kB reporter in assay [1] (setting [4]) is 1.04 ± 0.1; in assay [1] (agonist: LPS 0.1 ug/mL), 1.08 ± 0.08; in assay [1] (agonist: MPLA […]) it was 0.902 ± 0.054. Further, the results for the IRF reporter in assay [2] (agonist: 3'3'-cGAMP 10 ug/mL), in assay [2] (agonist: LPS 0.1 ug/mL) and in assay [2] (agonist: MPLA […]) were 0.996 ± 0.027, 1.51 ± 0.21 and 1.14 ± 0.072, respectively. The viability score in assay [3] is 1.01 (active).
`COc1ccc(C(=O)CSc2nnc(NC(=O)C3CC(=O)N(c4cccc(OC)c4)C3)s2)cc1` (stereo unspecified): the values for the NF-kB reporter in assay [1] (setting [4]), in assay [1] (agonist: LPS 0.1 ug/mL) and in assay [1] (agonist: MPLA […]) were 1.15 ± 0.066, 1.11 ± 0.11 and 1.23 ± 0.13, respectively. In addition, the IRF reporter in assay [2] (agonist: 3'3'-cGAMP 10 ug/mL) was determined as 0.528 ± 0.026; in assay [2] (agonist: LPS 0.1 ug/mL), 0.758 ± 0.059; in assay [2] (agonist: MPLA […]) it was 0.708 ± 0.23. Besides, in assay [3], the viability score is 1.01 (active).
In the case of `O=C(Cn1cnc([N+](=O)[O-])n1)Nc1cc(Oc2cccc(C(F)(F)F)c2)cc([N+](=O)[O-])c1`, the NF-kB reporter was found to be 0.529 ± 0.043 in assay [1] (setting [4]), 0.806 ± 0.097 in assay [1] (agonist: LPS 0.1 ug/mL) and 0.406 ± 0.043 in assay [1] (agonist: MPLA […]). Further, the IRF reporter in assay [2] (agonist: 3'3'-cGAMP 10 ug/mL) worked out at 0.902 ± 0.022; in assay [2] (agonist: LPS 0.1 ug/mL), 1.6 ± 0.14; in assay [2] (agonist: MPLA […]), 1.51 ± 0.21. In addition, the viability score in assay [3] was 0.995 (active).
With `CN(C)CCN(Cc1ccccc1)Cc1cccc(Cl)c1`, the NF-kB reporter in assay [1] (setting [4]) was 0.976 ± 0.057; in assay [1] (agonist: LPS 0.1 ug/mL), 0.928 ± 0.16; in assay [1] (agonist: MPLA […]), 1.05 ± 0.044. Moreover, the IRF reporter came to 0.838 ± 0.04 in assay [2] (agonist: 3'3'-cGAMP 10 ug/mL), 1.02 ± 0.048 in assay [2] (agonist: LPS 0.1 ug/mL) and 0.87 ± 0.1 in assay [2] (agonist: MPLA […]). Moreover, the viability score in assay [3] is 0.999 (active).
On to `CCC(=O)NS(=O)(=O)c1ccc(-c2c(-c3ccccc3)noc2C)cc1`, for which the NF-kB reporter stood at 0.921 ± 0.14 in assay [1] (setting [4]), 1.2 ± 0.26 in assay [1] (agonist: LPS 0.1 ug/mL) and 0.905 ± 0.05 in assay [1] (agonist: MPLA […]). Moreover, the IRF reporter amounted to 0.971 ± 0.051 in assay [2] (agonist: 3'3'-cGAMP 10 ug/mL), 1.47 ± 0.31 in assay [2] (agonist: LPS 0.1 ug/mL) and 1.25 ± 0.1 in assay [2] (agonist: MPLA […]). Also, the viability score in assay [3] is 0.996 (active).
Consider `Cc1cnc(Nc2ccc(OCCN3CCCC3)cc2)nc1Nc1cccc(S(=O)(=O)NC(C)(C)C)c1`, for which the NF-kB reporter in assay [1] (setting [4]) stood at 0.769 ± 0.17; in assay [1] (agonist: LPS 0.1 ug/mL) it was 1.81 ± 0.14; in assay [1] (agonist: MPLA […]) it was 2.74 ± 0.12. The values for the IRF reporter in assay [2] (agonist: 3'3'-cGAMP 10 ug/mL), in assay [2] (agonist: LPS 0.1 ug/mL) and in assay [2] (agonist: MPLA […]) were 0.0927 ± 0.014, 0.0391 ± 0.0087 and 0.064 ± 0.028, respectively. In addition, the viability score in assay [3] was 0.0864 (inactive).
As to `CSCCC(NC(C)=O)C(=O)N1CCc2nc3ccc(F)cn3c(=O)c2C1` (stereo unspecified), the NF-kB reporter in assay [1] (setting [4]) is 1.05 ± 0.097; in assay [1] (agonist: LPS 0.1 ug/mL), 1.05 ± 0.088; in assay [1] (agonist: MPLA […]), 0.906 ± 0.074. Besides, the IRF reporter in assay [2] (agonist: 3'3'-cGAMP 10 ug/mL) was found to be 0.97 ± 0.085; in assay [2] (agonist: LPS 0.1 ug/mL), 1.24 ± 0.15; in assay [2] (agonist: MPLA […]) it was 1.13 ± 0.12. The viability score in assay [3] is 1.01 (active).
As to `CCCCSc1nnc2c(n1)OC(c1cccc(C)n1)Nc1ccc(Br)cc1-2` (stereo unspecified), the NF-kB reporter in assay [1] (setting [4]) stood at 0.922 ± 0.073; in assay [1] (agonist: LPS 0.1 ug/mL) it was 1.05 ± 0.07; in assay [1] (agonist: MPLA […]) it was 0.97 ± 0.045. Moreover, the IRF reporter in assay [2] (agonist: 3'3'-cGAMP 10 ug/mL) stood at 0.985 ± 0.14; in assay [2] (agonist: LPS 0.1 ug/mL) it was 1.02 ± 0.068; in assay [2] (agonist: MPLA […]), 0.921 ± 0.11. Besides, the viability score in assay [3] was 1 (active).
